PubChem BioAssay (NCI)
This is part of a sample that, as a whole, favours compounds with a hit. Of some 83,000 tested, about 20% had one in any assay.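 Results are percent growth after 48 hours of single-concentration exposure. 100 means growth as in untreated cells, lower positive values show inhibition; negative values down to -100 show cell death.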 Values without a mark were called inactive. The source made the active and inactive calls. The calls were made as follows: active = growth percent below 10; inactive = the rest.

Tests used:
Experiment in all cases: NCI-60 one-dose screen, 48 h (100 = growth as untreated, 0 = no growth, -100 = all killed)
Conditions in all cases: 10 µM unless noted
DU-145 prostate = tested on: DU-145 prostate
K-562 leukemia = tested on: K-562 leukemia
MALME-3M melanoma = tested on: MALME-3M melanoma
MDA-MB-231 breast = tested on: MDA-MB-231 breast
RXF 393 renal = tested on: RXF 393 renal
SF-268 CNS = tested on: SF-268 CNS
SF-295 CNS = tested on: SF-295 CNS
SF-539 CNS = tested on: SF-539 CNS
UACC-257 melanoma = tested on: UACC-257 melanoma
M14 melanoma = tested on: M14 melanoma
HCT-15 colon = tested on: HCT-15 colon
HT29 colon = tested on: HT29 colon
SNB-75 CNS = tested on: SNB-75 CNS
SNB-19 CNS = tested on: SNB-19 CNS
U251 CNS = tested on: U251 CNS
PC-3 prostate = tested on: PC-3 prostate
UACC-62 melanoma = tested on: UACC-62 melanoma
LOX IMVI melanoma = tested on: LOX IMVI melanoma
SK-MEL-28 melanoma = tested on: SK-MEL-28 melanoma
SK-MEL-5 melanoma = tested on: SK-MEL-5 melanoma

Structure (SMILES) | growth (DU-145 prostate) | growth (K-562 leukemia) | growth (MALME-3M melanoma) | growth (MDA-MB-231 breast) | growth (RXF 393 renal) | growth (SF-268 CNS) | growth (SF-295 CNS) | growth (SF-539 CNS) | growth (UACC-257 melanoma) | growth (M14 melanoma) | growth (HCT-15 colon) | growth (HT29 colon) | growth (SNB-75 CNS) | growth (SNB-19 CNS) | growth (U251 CNS) | growth (PC-3 prostate) | growth (UACC-62 melanoma) | growth (LOX IMVI melanoma) | growth (SK-MEL-28 melanoma) | growth (SK-MEL-5 melanoma)
COc1cc2c(cc1-c1c(C)noc1C)ncc1nc(C3CCCCC3)n(C3CCC(OC(F)F)CC3)c12 (stereo not drawn) | 63% | 20.1% | 41.7% | 35.9% | 36.5% | 57% | 33.9% | 47% | 40.3% | 39.6% | 25.3% | 19.9% | 23.3% | 55.8% | 25.1% | 16.8% | 22.3% | 17.8% | 46.6% | 
CCN1C(=O)N(CC)C2Nn3c(s/c(=C\c4ccc(Cl)cc4Cl)c3=O)=NC21 (stereo not drawn) | 24.2% | 11.4% | 75.6% | 27.3% | 43% | 64.6% | 26.5% | 13.1% | 83.9% | 26% | 22.4% | 79.3% | 42.6% | 48.6% | 26.3% | 33.6% | 41.1% | 42.9% | 45.2% | 
O=C1Nc2ccccc2/C1=C/c1cn(C(=O)c2c(Cl)cccc2Cl)c2ccccc12 | 59.3% | 45.7% | 117% | 55.1% | -4.11% (active) | 56.6% | 44.5% | 67.4% | 79.2% | 66.2% | 31% | 69.7% | 54.7% | 68.7% | 35.8% | 41.7% | 36.7% | 48.4% | 81.5% | 
COc1ccc(-c2csc(C3=C(O)CN(CCCN4CCCC4=O)C3=N)n2)cc1OC | 103% | 88.9% | 129% | 79.6% | 78.3% | 121% | 92% | 90.1% | 97.2% | 122% | 94% | 114% | 106% | 93.8% | 99% | 83.5% | 103% | 93.5% | 124% | 
Cc1nn(-c2ccccc2)c(Oc2ccc(Cl)cc2)c1/C=N\N=c1/sc2ccccc2n1C | 108% | 81% | 98.2% | 79% | 94.2% | 79.6% | 101% | 107% | 91.9% | 87.4% | 77.4% | 84.8% | 74.4% | 99.1% | 86.9% | 62.3% | 70.8% | 93.3% | 110% | 93.3%
C[n+]1cc2cc(C(N)=O)[nH]c3c(=N)c(Cl)c(N)c1c23 | 69.7% | 53% | 99.1% | 53.7% | 73.8% | 64.8% | 74.1% | 90.6% | 45.5% | 59.9% | 42.1% | 35.3% | 86.3% | 75.1% | 62.2% | 48.4% | 78% | 64.2% | 109% | 
O=C(CCCCCCN1CC(=O)N2[C@@H](c3ccccc3Cl)c3[nH]c4ccccc4c3C[C@H]2C1=O)NO | 77.2% | 25.7% | 21.9% | 63.1% | 61.3% | 89.9% | 80.3% | 60% | 51.7% | 49.3% | 97.5% | 57.6% | -1.06% (active) | 71.8% | 60.1% | 61.8% | 34% | 14.7% | 43.8% | 
CCN(CC)S(=O)(=O)c1cccc(-c2ccc3c(NC(=O)C4CC4)n[nH]c3c2)c1 | 25.4% [6.25 µM] | 9.65% [6.25 µM] (active) | 21.1% [6.25 µM] | 38.5% [6.25 µM] | -11.7% [6.25 µM] (active) | 35.8% [6.25 µM] | 5.94% [6.25 µM] (active) | -2.68% [6.25 µM] (active) | 21.5% [6.25 µM] | 8.28% [6.25 µM] (active) | 23.5% [6.25 µM] | 3.07% [6.25 µM] (active) | -7.53% [6.25 µM] (active) | 30.6% [6.25 µM] | 12.1% [6.25 µM] | 16.9% [6.25 µM] | 28.7% [6.25 µM] | 10.5% [6.25 µM] |  | 
COc1cc(-c2nc(N3CCN(C)CC3)c3ccccc3n2)cc(OC)c1OC | 82.4% | 44.8% | 63.8% | 61.2% | 51.4% | 56.8% | 28.6% | 39.3% | 58.2% | 42% | 56.9% | 49.5% | 15.7% | 85.2% | 60.2% | 52.8% | 18.2% | 44.3% | 59.5% | 47%
COc1ccc(/C=C/c2c(C(=O)/C=C/c3ccc(F)cc3)c(C)nc3ccccc23)cc1 | 35.8% | 10.3% | 83.6% | 54.8% | 55.5% | 69.3% | 62.4% | 81.5% | 66.6% | 65% | 10.8% | 23.6% | 52.1% | 60.9% | 49.6% | 41.7% | 46.8% | 19.7% | 55.3% | 63.4%
Cc1cc(O)c(C2=NN(c3ccc(S(N)(=O)=O)cc3)C(c3ccccc3Cl)C2)cc1Cl (stereo not drawn) | 4.85% (active) | -18% (active) | 34.9% | 20% | -11.7% (active) | 11.6% | 63% | 41.9% | 65.2% | -11.9% (active) | 34.8% | 0.516% (active) | 41.7% | 58.1% | 7.79% (active) | 10.9% | 45.1% | -83.7% (active) | 63.2% | 36.5%
Fc1ccc(CNc2c3ccccc3nc3ccccc23)cc1F | 39.5% | 12.3% | 50.7% | 34.8% | 7.37% (active) | 57.2% | 29.8% | 22.1% | 65.1% | 43.1% | 18% | 13.4% | 66.2% | 32.9% | 30.3% | 35.7% | 60% | 12.5% | 82.4% | 
Clc1cccc(Cl)c1/C=C/c1cc(/C=C/c2c(Cl)cccc2Cl)[nH]n1 | 17% | 12% | 60.1% | 13.1% | 6.46% (active) | 53.2% | 20.9% | -43.7% (active) | 58.6% | 5.51% (active) | 27.7% | 10.7% | 11% | 25.9% | 20.3% | 30.8% | 38.8% | 46.3% | 46.2% | 
CC1SC(c2ccc(OCc3ccccc3)cc2)N(NC(=O)C(O)(c2ccccc2)c2ccccc2)C1=O (stereo not drawn) | 89.6% | 40.9% | 72.3% | 76.5% | 51.4% | 71.4% | -20.7% (active) | 74.4% | 78.3% | 57.2% | 60.9% | 38.1% | 77.5% | 69.3% | 66% | 30.1% | 63.7% | 58.9% | 78.2% | 
O=C(/C=C/c1c(Cl)nc2sccn12)c1nccs1 | 112% | 84.3% | 108% | 95.8% | 70.7% | 84.8% | 110% | 106% | 81% | 93.9% | 99.3% | 97.5% | 67.1% | 102% | 91.6% | 91.1% | 89.7% | 89.1% | 104% | 95.6%
CCc1ccccc1-n1c(N)c(C#N)c(-c2ccc(N(C)C)cc2)c(C#N)c1=O | 103% | 89.3% | 91% | 91.3% | 89.6% | 95.6% | 98.3% | 90.2% | 101% | 101% | 97.7% | 101% | 88.3% | 101% | 91.1% | 82.6% | 88% | 92.7% | 100% | 
